Experimental data taken from PubChem BioAssay (NCATS).
This is one part of the list. Inconclusive results are not listed. A number with no mark means an inactive call. Activity calls are given as the source filed them. The call rests on the fitted dose curve; in most records, active means well fitted inhibition curve with a large enough effect; inconclusive means small, poorly fitted or top-dose-only effect; inactive means no such curve, though single readings can be large or run the other way.

These compounds were tested against RecQ-like DNA helicase BLM (Homo sapiens) (UniProt P54132) (assay: qHTS for Inhibitors of WRN Helicase: BLM Helicase Counterscreen for WRN Inhibitors (AID 720503; further: nearly all actives have a fitted effect of over 60% in size)). Conditions: Recombinant BLM helicase DNA unwinding, red fluorescence; series mostly up to 57.1 µM; activity change, negative = inhibition: at the top concentration.
Chain of RecQ-like DNA helicase BLM (Homo sapiens) (P54132 whole entry, looked up): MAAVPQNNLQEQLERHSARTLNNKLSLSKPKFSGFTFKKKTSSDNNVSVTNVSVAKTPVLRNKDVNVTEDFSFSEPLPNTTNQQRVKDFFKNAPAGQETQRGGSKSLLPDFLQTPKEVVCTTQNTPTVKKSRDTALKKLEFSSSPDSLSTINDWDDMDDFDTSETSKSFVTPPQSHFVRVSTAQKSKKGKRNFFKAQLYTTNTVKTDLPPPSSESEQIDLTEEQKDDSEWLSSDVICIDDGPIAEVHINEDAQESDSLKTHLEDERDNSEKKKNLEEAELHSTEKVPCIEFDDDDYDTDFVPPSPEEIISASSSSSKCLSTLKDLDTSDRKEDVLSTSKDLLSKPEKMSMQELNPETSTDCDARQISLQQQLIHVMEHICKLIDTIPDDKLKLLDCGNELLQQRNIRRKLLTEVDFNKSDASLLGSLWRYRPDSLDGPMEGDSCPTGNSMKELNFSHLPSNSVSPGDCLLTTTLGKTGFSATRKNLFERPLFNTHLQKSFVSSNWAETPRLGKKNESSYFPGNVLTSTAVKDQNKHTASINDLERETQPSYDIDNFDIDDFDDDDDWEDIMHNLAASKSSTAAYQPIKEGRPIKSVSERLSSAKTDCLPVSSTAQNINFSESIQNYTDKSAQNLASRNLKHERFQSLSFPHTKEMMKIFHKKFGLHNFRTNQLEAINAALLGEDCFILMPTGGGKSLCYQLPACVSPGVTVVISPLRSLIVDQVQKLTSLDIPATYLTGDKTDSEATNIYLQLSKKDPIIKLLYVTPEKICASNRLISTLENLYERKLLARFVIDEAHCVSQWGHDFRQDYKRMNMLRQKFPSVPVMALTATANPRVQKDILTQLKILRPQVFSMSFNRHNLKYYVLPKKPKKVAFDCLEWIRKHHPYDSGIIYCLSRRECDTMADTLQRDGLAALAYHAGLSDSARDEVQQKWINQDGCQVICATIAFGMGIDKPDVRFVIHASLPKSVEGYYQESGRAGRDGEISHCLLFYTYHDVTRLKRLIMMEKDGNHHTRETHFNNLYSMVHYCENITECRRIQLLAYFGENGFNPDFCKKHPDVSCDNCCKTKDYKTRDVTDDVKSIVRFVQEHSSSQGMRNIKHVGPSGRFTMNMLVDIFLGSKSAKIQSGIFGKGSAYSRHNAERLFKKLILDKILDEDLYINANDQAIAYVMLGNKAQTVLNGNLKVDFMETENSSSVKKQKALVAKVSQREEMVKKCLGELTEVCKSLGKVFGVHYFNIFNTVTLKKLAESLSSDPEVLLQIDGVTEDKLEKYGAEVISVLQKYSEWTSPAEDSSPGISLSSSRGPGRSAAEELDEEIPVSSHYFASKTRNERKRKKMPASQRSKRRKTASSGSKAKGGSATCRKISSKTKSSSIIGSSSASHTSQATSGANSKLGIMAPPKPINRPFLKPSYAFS
Description: Inhibition of DNA repair is proposed as a strategy for combating cancer. Synthetic lethality is an approach that exploits preexisting DNA repair deficiencies in certain tumors to develop inhibitors of DNA repair pathways that compensate for the tumor-associated DNA repair deficiency. Because helicases play critical roles in the DNA damage response and in DNA repair, particularly in actively dividing and replicating cells, characterization of synthetic lethal relationships of DNA helicases may be of value in developing improved anticancer treatment strategies; moreover, small molecules that specifically target a given DNA helicase may be useful for understanding its role in cellular nucleic acid metabolism. The goal of this project is to identify small molecule, non-covalent chemical inhibitors of the Werner syndrome (WS) helicase (WRN), which plays an important role in cell proliferation, the replication stress response, and DNA repair. […] The WRN gene product that is defective in the chromosomal instability disorder has DNA helicase and exonuclease activities and interacts with a number of nuclear proteins to maintain genomic stability. A 1536-well format, fluorescence based, high-throughput screen (AID 651768) has been developed in collaboration with the Brosh Laboratory at the National Institute of Aging (NIA) to screen for inhibitors of the WRN. This counterscreen is used to determine the activity of the validated WRN inhibitors against another related helicase, the Bloom's syndrome (BLM) helicase. […] NIH Chemical Genomics Center [NCGC] NIH Molecular Libraries Probe Centers Network [MLPCN] MLPCN Grant: MH096530 Assay Submitter (PI): Robert Brosh, National Institute of Aging
Three uL of reaction buffer (25 mM Tris-HCl pH 8.0, 50 mM NaCl, 2 mM MgCl2, 1 mM DTT, 0.01% Tween-20, and 1 nM BLM) was dispensed into a 1536-well Greiner black assay plate via solenoid-valve based nanoliter dispensers. Compounds (23 nl each in columns 5-48) and control (23 nl each in column 2 as dose-response) were transferred to the assay plate via a Kalypsys pin-tool equipped with a 1536-pin array. The plates were incubated for 15 min at room temperature, followed by the addition of 1 ul substrates (100 nM DNA and 2 mM ATP, final concentrations) to start the reaction. The plates were transferred into a ViewLux CCD imager where the reaction was measured in a discontinuous kinetic mode (two reads spaced 15 minutes apart, with intermediate room temperature incubation of the covered assay plate) using the standard red-fluorescence optics (excitation filter 525 nm, emission filter 598 nm). Enzyme-free and vehicle (DMSO) controls were included for signal normalization.
Potency means the concentration at half of the fitted maximal effect.

| SMILES | activity change, negative = inhibition | Potency |
| --- | --- | --- |
| COC(=O)/C=C\C(=O)Nc1cccc([N+](=O)[O-])c1 | -1.68% | – |
| O=c1[nH]c2ccccc2n2c(-c3ccccc3)nnc12 | -24.8% | – |
| COc1ccc(Cl)cc1NC(=O)CCS(=O)(=O)c1ccc(Br)cc1 | – | 4.82 µM (active) |
| Cc1c(CC(=O)N2CCN(C(=O)C3COc4ccccc4O3)CC2)c(=O)oc2c(O)c(O)ccc12 (stereo not given) | – | 1.52 µM (active) |
| CSc1nnc(SCc2nc3sc(C(=O)O)c(C)c3c(=O)[nH]2)s1 | 4.24% | – |
| COc1cccc2c1C(=O)c1c(O)c3c(c(O)c1C2=O)CC(O)(C(C)=NNC(=O)c1ccc(Cl)c(Cl)c1)CC3OC1CC(N)C(O)C(C)O1 (stereo not given) | – | 4.29 µM (active) |
| CCc1ccc2nc3sc(C(=O)Nc4nnc(CC)s4)c(N)c3cc2c1 | – | 10.8 µM (active) |
| Cc1ccc(-c2nc(SCc3ccc(Br)cc3)n3[nH]c(=O)cc3n2)cc1 | – | 4.82 µM (active) |
| COc1ccc(Cl)cc1-c1cc(C(=O)Nc2cc(OC)c(OC)c(OC)c2)[nH]n1 | – | 27.1 µM (active) |
| CCOc1ccccc1C(=O)NCc1ccco1 | – | 19.2 µM (active) |
| N#C/C(=C\C1=C(N2CCOCC2)C(=C\c2ccccc2)/CC1)C(=O)Nc1ccccc1F | – | 21.5 µM (active) |
| O=C(Nc1ccccc1)c1nnsc1S(=O)(=O)c1ccc(Cl)cc1 | -18.7% | – |
| CC(=O)N(C1=C(Cl)C(=O)c2ccccc2C1=O)c1ccc(C(=O)O)cc1 | -6.7% | – |
| CN(C)c1nc(Nc2ccc(Cl)c(Cl)c2)nc(N(C)C)n1 | -11.5% | – |
| CCN(CC)CCOc1ccc2c(c1)C(=NNC(=O)c1ccccn1)c1cc(OCCN(CC)CC)ccc1-2 | -96.5% | – |
